Test results taken from PubChem BioAssay (Tox21).
Inconclusive results are not listed. Active and inactive are the calls of the source. The call rests on the fitted dose curve; in most records, active means well fitted curve in the direction sought with a large enough effect in the repeat runs; inconclusive means weak or mixed curves; inactive means no such curve, though single readings can be large; an effect the other way counts as inactive or inconclusive.

Legend:
[1] = A CellTox Green Cytotoxicity Assay to monitor cytotoxicity in HEK293 cells - 40 hour (AID 1224871); further: nearly all actives have a fitted effect of over 45% in size
Method in brief: (§1)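 Seeding of HEK293 cells together with cytotoxicity dye preceded a 5 h incubation at 37 C/5% CO2. Test compounds in DMSO were then added and fluorescence monitored across 40 h.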

[2] = qHTS RealTime-Glo MT Cell Viability Assay in HEK293 cells - 16 hour (AID 1224872); further: top concentration of the series differs between compounds; nearly all actives have a fitted effect of over 50% in size
Method in brief: (§2)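 Luminescence generated by NanoLuc from substrate produced by living HEK293 cells served as the viability signal. Each value reflects the reading at its stated time point during continuous 40 h compound exposure at 37 C.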

[3] = qHTS RealTime-Glo MT Cell Viability Assay in HepG2 cells - 8 hour (AID 1224873); further: nearly all actives have a fitted effect of over 55% in size
Method in brief: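 Real-time viability: cells seeded at 600 per well together with NanoLuc and cell-permeant prosubstrate, compounds added after 5 h incubation. Luminescence tracked at 0, 8, 16, 24, 32 and 40 h of exposure.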

[4] = qHTS RealTime-Glo MT Cell Viability Assay in HEK293 cells - 40 hour (AID 1224874); conditions: RealTime-Glo luminescence; max response: active compounds read low; further: nearly all actives have a fitted effect of over 50% in size
Method in brief: (§3)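 Tox21 screen in HEK293 using RealTime-Glo MT chemistry, with cells and reagent co-dispensed. Luminescence proportional to viable cell number was captured at intervals during 40 h compound exposure at 37 C.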

[5] = A CellTox Green Cytotoxicity Assay to monitor cytotoxicity in HEK293 cells - 24 hour (AID 1224875); further: series mostly up to about 77 µM; nearly all actives have a fitted effect of over 45% in size
Method in brief: as §1

[6] = A CellTox Green Cytotoxicity Assay to monitor cytotoxicity in HepG2 cells - 16 hour (AID 1224876); further: nearly all actives have a fitted effect of over 45% in size
Method in brief: (§4)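 Nonlytic assay: viable cells exclude the dye, so fluorescence scales with cell death. HepG2 at 600 cells/well, compounds added after 5 h, signal read across 40 h.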

[7] = qHTS RealTime-Glo MT Cell Viability Assay in HepG2 cells - 32 hour (AID 1224877); further: nearly all actives have a fitted effect of over 55% in size
Method in brief: (§5)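 Tox21 10K library screened in qHTS format on HepG2 cells carrying RealTime-Glo reagents. Compounds were added after a 5 h preincubation, and the luminescent signal from continuous culture was measured repeatedly during 40 h treatment.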

[8] = A CellTox Green Cytotoxicity Assay to monitor cytotoxicity in HepG2 cells - 24 hour (AID 1224878); further: nearly all actives have a fitted effect of over 45% in size
Method in brief: as §4

[9] = A CellTox Green Cytotoxicity Assay to monitor cytotoxicity in HepG2 cells - 40 hour (AID 1224879); further: nearly all actives have a fitted effect of over 40% in size
Method in brief: as §4

[10] = qHTS RealTime-Glo MT Cell Viability Assay in HEK293 cells - 0 hour (AID 1224880)
Method in brief: as §3

[11] = A CellTox Green Cytotoxicity Assay to monitor cytotoxicity in HEK293 cells - 32 hour (AID 1224881); further: nearly all actives have a fitted effect of over 40% in size
Method in brief: as §1

[12] = A CellTox Green Cytotoxicity Assay to monitor cytotoxicity in HepG2 cells - 0 hour (AID 1224882); further: nearly all actives have a fitted effect of over 35% in size
Method in brief: as §4

[13] = A CellTox Green Cytotoxicity Assay to monitor cytotoxicity in HepG2 cells - 32 hour (AID 1224883); further: nearly all actives have a fitted effect of over 50% in size
Method in brief: as §4

[14] = A CellTox Green Cytotoxicity Assay to monitor cytotoxicity in HEK293 cells - 8 hour (AID 1224884); further: nearly all actives have a fitted effect of over 35% in size
Method in brief: as §1

[15] = qHTS RealTime-Glo MT Cell Viability Assay in HepG2 cells - 16 hour (AID 1224885); further: nearly all actives have a fitted effect of over 50% in size
Method in brief: as §5

[16] = qHTS RealTime-Glo MT Cell Viability Assay in HEK293 cells - 24 hour (AID 1224886)
Method in brief: as §2

[17] = qHTS RealTime-Glo MT Cell Viability Assay in HEK293 cells - 8 hour (AID 1224887)
Method in brief: as §3

[18] = A CellTox Green Cytotoxicity Assay to monitor cytotoxicity in HEK293 cells - 16 hour (AID 1224888); further: nearly all actives have a fitted effect of over 35% in size
Method in brief: as §1

[19] = qHTS RealTime-Glo MT Cell Viability Assay in HepG2 cells - 0 hour (AID 1224889); further: nearly all actives have a fitted effect of over 50% in size
Method in brief: as §5

[20] = A CellTox Green Cytotoxicity Assay to monitor cytotoxicity in HepG2 cells - 8 hour (AID 1224890); further: nearly all actives have a fitted effect of over 45% in size
Method in brief: as §4
On the % scale 0 is the no-effect control and ±100 the full control effect.

O=C(Nc1ccccc1)c1ccccc1I
inactive: Potency [1] | Potency [2] | Potency [3] | max response [4] -14.8% | Potency [5] | Potency [6] | Potency [7] | Potency [8] | Potency [9] | outcome [10] | Potency [11] | outcome [12] | Potency [13] | Potency [14] | Potency [15] | Potency [16] | Potency [17] | Potency [18] | Potency [19] | Potency [20]

CC(C)(C)NCC(O)c1cc(Cl)c(N)c(Cl)c1 (stereo unspecified)
inactive: Potency [1] | Potency [2] | Potency [3] | max response [4] 2.03% | Potency [5] | Potency [6] | Potency [7] | Potency [8] | Potency [9] | outcome [10] | Potency [11] | outcome [12] | Potency [13] | Potency [15] | Potency [16] | Potency [17] | Potency [18] | Potency [19] | Potency [20]

Cc1cc(C)nc(Nc2ccccc2)n1
inactive: Potency [1] | Potency [2] | Potency [3] | max response [4] -2.72% | Potency [5] | Potency [6] | Potency [7] | Potency [8] | Potency [9] | outcome [10] | Potency [11] | outcome [12] | Potency [13] | Potency [14] | Potency [15] | Potency [17] | Potency [18] | Potency [19] | Potency [20]

CC(C)CC#N
inactive: Potency [1] | Potency [2] | Potency [3] | max response [4] 8.82% | Potency [5] | Potency [6] | Potency [7] | Potency [8] | Potency [9] | outcome [10] | Potency [11] | outcome [12] | Potency [13] | Potency [14] | Potency [15] | Potency [17] | Potency [18] | Potency [19] | Potency [20]

N#CC(O)c1ccccc1 (stereo unspecified)
inactive: Potency [1] | Potency [2] | Potency [3] | max response [4] 19.9% | Potency [5] | Potency [6] | Potency [7] | Potency [8] | Potency [9] | outcome [10] | outcome [12] | Potency [13] | Potency [14] | Potency [15] | Potency [16] | Potency [17] | Potency [18] | Potency [19] | Potency [20]

C#CCN1C(=O)COc2cc(F)c(N3C(=O)C4=C(CCCC4)C3=O)cc21
inactive: Potency [1] | Potency [2] | Potency [3] | max response [4] 2.01% | Potency [5] | Potency [6] | Potency [7] | Potency [8] | Potency [9] | Potency [11] | outcome [12] | Potency [13] | Potency [14] | Potency [15] | Potency [16] | Potency [17] | Potency [18] | Potency [19] | Potency [20]

CS(=O)(=O)c1cc(C(F)(F)F)ccc1C(=O)c1cnoc1C1CC1
inactive: Potency [1] | Potency [2] | Potency [3] | max response [4] -3.5% | Potency [5] | Potency [6] | Potency [7] | Potency [8] | Potency [9] | outcome [10] | outcome [12] | Potency [13] | Potency [14] | Potency [15] | Potency [16] | Potency [17] | Potency [18] | Potency [20]

CCOC(=O)N(C)C(=O)CSP(=S)(OCC)OCC
inactive: Potency [1] | Potency [2] | Potency [3] | max response [4] -10% | Potency [5] | Potency [6] | Potency [7] | Potency [8] | Potency [9] | Potency [11] | outcome [12] | Potency [13] | Potency [15] | Potency [16] | Potency [17] | Potency [18] | Potency [20]

Cc1coc2c1CCC(C)C2 (stereo unspecified)
inactive: Potency [1] | Potency [2] | Potency [3] | max response [4] 15.4% | Potency [5] | Potency [6] | Potency [7] | Potency [8] | Potency [9] | Potency [11] | outcome [12] | Potency [13] | Potency [14] | Potency [15] | Potency [16] | Potency [17] | Potency [18] | Potency [19] | Potency [20]

N#Cc1ccncc1
inactive: Potency [1] | Potency [2] | Potency [3] | max response [4] 11.4% | Potency [5] | Potency [6] | Potency [7] | Potency [8] | Potency [9] | Potency [11] | outcome [12] | Potency [13] | Potency [14] | Potency [16] | Potency [17] | Potency [18] | Potency [19] | Potency [20]

Nc1c(Br)cc([N+](=O)[O-])cc1[N+](=O)[O-]
inactive: Potency [1] | Potency [2] | Potency [3] | max response [4] -10.5% | Potency [5] | Potency [6] | Potency [7] | Potency [8] | Potency [9] | Potency [11] | outcome [12] | Potency [13] | Potency [14] | Potency [16] | Potency [17] | Potency [18] | Potency [19] | Potency [20]

ClCC(Cl)(Cl)Cl
inactive: Potency [1] | Potency [2] | Potency [3] | max response [4] -0.0203% | Potency [5] | Potency [6] | Potency [7] | Potency [8] | Potency [9] | Potency [11] | outcome [12] | Potency [13] | Potency [14] | Potency [15] | Potency [17] | Potency [18] | Potency [19] | Potency [20]

CCC(=O)C(CCN(C)C)(c1ccccc1)c1ccccc1
inactive: Potency [1] | Potency [2] | Potency [3] | max response [4] -20.5% | Potency [5] | Potency [6] | Potency [7] | Potency [8] | Potency [9] | outcome [10] | outcome [12] | Potency [13] | Potency [14] | Potency [15] | Potency [16] | Potency [17] | Potency [18] | Potency [19] | Potency [20]

Cc1ncsc1CCCl
inactive: Potency [1] | Potency [2] | Potency [3] | max response [4] 3.38% | Potency [5] | Potency [6] | Potency [7] | Potency [8] | Potency [9] | outcome [10] | outcome [12] | Potency [13] | Potency [14] | Potency [15] | Potency [16] | Potency [17] | Potency [18] | Potency [19] | Potency [20]
